Assay results as given in PubChem BioAssay (Tox21).
Values joined by “and” are separate entries in the source; they are usually repeats but may differ in a detail not shown here. Equal entries are not always repeated. Records with an inconclusive call do not appear. More than one record can exist for a structure, and the calls need not agree. Active and inactive are the calls of the source. Unless noted, calls follow the shape of the dose curve; as a rule, active = well fitted curve in the direction sought with a large enough effect in the repeat runs; inconclusive = weak or mixed curves; inactive = no such curve, though single readings can be large; an effect the other way counts as inactive or inconclusive.

Key:
[1] = qHTS assay to identify aromatase inhibitors - cell viability counter screen (AID 743084);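 also: cells stimulated with testosterone during compound exposure; nearly all actives have a fitted effect of over 55% in size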; also: potency is read from the fitted curve at half-maximal effect
[2] = target: Aryl hydrocarbon receptor (Homo sapiens) (UniProt P35869); assay: qHTS assay to identify small molecule that activate the aryl hydrocarbon receptor (AhR) signaling pathway (AID 743085); also: nearly all actives have a fitted effect of over 15% in size; also: potency is read from the fitted curve at half-maximal effect;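 as to activation: HG2L7.5c1 human HepG2 liver cells with stably integrated DRE-driven firefly reporter; series mostly up to about 70 µM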
Summary of the method: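 HepG2 cells stably carrying a 20-DRE firefly luciferase reporter (HG2L7.5c1) treated with compound for 24 hr at 37C. Luciferase read by ONE-Glo luminescence, with CellTiter-Fluor viability read first.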

[3] = qHTS assay to identify small molecule that activate the aryl hydrocarbon receptor (AhR) signaling pathway - cell viability counter screen (AID 743086);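 also: HepG2 liver cells carrying the AhR DRE luciferase reporter; series mostly up to about 70 µM; nearly all actives have a fitted effect of over 45% in size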
Summary of the method: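 Cytotoxicity counter screen: CellTiter-Fluor signal (30 min, 37 C) in 4000 HepG2 cells/well carrying the DRE-luciferase reporter, following 24 h compound exposure at 37 C.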

[4] = qHTS assay for small molecule agonists of the antioxidant response element (ARE) signaling pathway - cell viability counter screen (AID 743203; calls by dose curve; also: nearly all actives have a fitted effect of over 55% in size; also: potency is read from the fitted curve at half-maximal effect)
Summary of the method: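 Cytotoxicity was tested in parallel with the ARE reporter screen. ARE-bla HepG2 cells were exposed to compounds for 16 hrs, and viability was taken from CellTiter-Glo luminescence.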

[5] = qHTS assay for small molecule activators of the heat shock response signaling pathway - cell viability counter screen (AID 743209); also: nearly all actives have a fitted effect of over 50% in size
Summary of the method: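 Cytotoxicity counter screen run in parallel with the HSE beta-lactamase reporter, using the same wells. HeLa HSE-bla cells received compound for 5 h at 37 C; ATP-based CellTiter-Glo luminescence was measured after 30 min at room temperature.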

[6] = qHTS assay for small molecule activators of the heat shock response signaling pathway (AID 743210; active = well fitted activation curve with a large enough effect in the signal ratio in the repeat runs, with a control signal flat, not every such curve was filed as active; the % refers to the signal ratio; also: series mostly up to about 63 µM)
Summary of the method: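 Compound exposure lasted 5 h at 37 C in HeLa cells carrying a heat-shock-element-driven beta-lactamase reporter. Read-out: fluorescence intensity after 2.5 h room-temperature loading with LiveBLAzer B/G FRET substrate.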

[7] = qHTS assay to identify small molecule agonists of the peroxisome proliferator-activated receptor delta (PPARd) signaling pathway - cell viability counter screen (AID 743211); also: nearly all actives have a fitted effect of over 55% in size
Summary of the method: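 PPARd-bla HEK293H cells (3000/well) were pre-incubated 5 h at 37 C, then exposed to compound for 17 h at 37 C. After 2 h with LiveBLAzer substrate, CellTiter-Glo was added to the same wells; luminescence read after 30 min at room temperature.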

[8] = qHTS assay to identify small molecule antagonists of the peroxisome proliferator-activated receptor delta (PPARd) signaling pathway - cell viability counter screen (AID 743213); also: nearly all actives have a fitted effect of over 50% in size; also: potency is read from the fitted curve at half-maximal effect
Summary of the method: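 CellTiter-Glo was added to PPARd-bla HEK293H wells following 17 h compound treatment in the presence of 300 nM L165041. Luminescence was recorded after 30 min at room temperature.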

[9] = qHTS assay to identify small molecule agonists of the farnesoid-X-receptor (FXR) signaling pathway - cell viability counter screen (AID 743218); also: nearly all actives have a fitted effect of over 45% in size
Summary of the method: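 Cells were seeded, left 5 h at 37 C and 5% CO2, then dosed with compound in DMSO for 16 h. After the beta-lactamase FRET read, CellTiter-Glo was added and luminescence measured 30 min later.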

[10] = qHTS assay to identify small molecule antagonists of the farnesoid-X-receptor (FXR) signaling pathway - cell viability counter screen (AID 743221; active = well fitted cell-killing curve with a large enough effect in the repeat runs, not every such curve was filed as active; also: nearly all actives have a fitted effect of over 50% in size)
Summary of the method: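 GeneBLAzer FXR-UAS-bla HEK 293T cells, compound plus chenodeoxycholic acid (50 uM final), 16 h at 37 C. CellTiter-Glo added to the same wells after the beta-lactamase read; luminescence read after 30 min at room temperature as viability.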

[11] = target: Vitamin D3 receptor (Homo sapiens) (UniProt P11473); assay: qHTS assay to identify small molecule agonists of the vitamin D receptor (VDR) signaling pathway (AID 743222; calls by dose curve)
Summary of the method: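 Cells carrying a VDR-driven beta-lactamase reporter are seeded at 2,000 per well and rested 4 h. Compounds in DMSO are added for 16 h at 37C, and FRET substrate fluorescence is measured after 2 h at room temperature.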

[12] = target: Vitamin D3 receptor (Homo sapiens) (UniProt P11473); assay: qHTS assay to identify small molecule antagonists of the vitamin D receptor (VDR) signaling pathway (AID 743223; active = well fitted inhibition curve with a large enough effect in the signal ratio in the repeat runs, not every such curve was filed as active; the % refers to the signal ratio)
Summary of the method: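 VDR-bla cells were treated with compound plus 3 nM final 1alpha,25-dihydroxyvitamin D3 for 16 h at 37C. Beta-lactamase reporter read by B/G FRET substrate fluorescence after 2 h at room temperature. qHTS format.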

[13] = target: Peroxisome proliferator-activated receptor delta (Homo sapiens) (UniProt Q03181); assay: qHTS assay to identify small molecule agonists of the peroxisome proliferator-activated receptor delta (PPARd) signaling pathway (AID 743212; calls by dose curve)
Summary of the method: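 Beta-lactamase reporter readout: a ratiometric FRET signal from the LiveBLAzer substrate after 2 h at room temperature. Compound exposure at 37 °C in PPARδ-bla HEK293H cells driven by an upstream activator sequence.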

[14] = target: Peroxisome proliferator-activated receptor delta (Homo sapiens) (UniProt Q03181); assay: qHTS assay to identify small molecule antagonists of the peroxisome proliferator-activated receptor delta (PPARd) signaling pathway (AID 743215; active = well fitted inhibition curve with a large enough effect in the signal ratio in the repeat runs, not every such curve was filed as active; the % refers to the signal ratio;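 also: cells stimulated with agonist L165041 at 300 nM final during compound exposure; series mostly up to about 62 µM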)
Summary of the method: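 Cells: HEK293H with a UAS-driven beta-lactamase reporter responsive to PPARd. Compounds were co-added with L165041 (300 nM, final) and incubated 17 h at 37 C before a 2 h room-temperature FRET substrate step and fluorescence reading.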

[15] = qHTS assay to identify small molecule antagonists of the peroxisome proliferator-activated receptor gamma (PPARg) signaling pathway - cell viability counter screen (AID 743194); also: nearly all actives have a fitted effect of over 55% in size
Summary of the method: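 Viability was measured as CellTiter-Glo luminescence in GeneBLAzer PPARg UAS-bla HEK293H cells. These cells had been exposed 17 h at 37 C to compounds together with rosiglitazone at 50 nM final, with the beta-lactamase readout taken in the same wells.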

[16] = target: Peroxisome proliferator-activated receptor gamma (Homo sapiens) (UniProt P37231); assay: qHTS assay to identify small molecule agonists of the peroxisome proliferator-activated receptor gamma (PPARg) signaling pathway (AID 743094; active = well fitted activation curve with a large enough effect in the signal ratio in the repeat runs, not every such curve was filed as active; the % refers to the signal ratio)
Summary of the method: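 Cells from the PPARg UAS-bla HEK293H line are plated and incubated 5 h at 37C. Compounds in DMSO are pinned in and left 17 h at 37C. LiveBLAzer B/G substrate is then added for 1 h at room temperature before fluorescence is measured.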

[17] = qHTS assay for small molecule agonists of the antioxidant response element (ARE) signaling pathway (AID 743202; active = well fitted activation curve with a large enough effect in the signal ratio in the repeat runs, not every such curve was filed as active; the % refers to the signal ratio; also: potency is read from the fitted curve at half-maximal effect)
Summary of the method: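 After 16 hours of compound treatment at 37 C, HepG2 cells with a stably integrated ARE-driven beta-lactamase reporter were loaded 2 hours at room temperature with LiveBLAzer B/G FRET substrate and fluorescence intensity measured.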

[18] = target: Bile acid receptor (Homo sapiens) (UniProt Q96RI1); assay: qHTS assay to identify small molecule agonists of the farnesoid-X-receptor (FXR) signaling pathway (AID 743220; active = well fitted activation curve with a large enough effect in the signal ratio in the repeat runs, not every such curve was filed as active; the % refers to the signal ratio)
Summary of the method: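 FXR-UAS-bla HEK 293T cells carrying a UAS-driven beta-lactamase reporter were plated for 5 h at 37C/5% CO2, then exposed to DMSO-dissolved Tox21 10K compounds for 16 h at 37C. A LiveBLAzer B/G FRET substrate was loaded for 2 h at room temperature before fluorescence reading.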

[19] = target: Bile acid receptor (Homo sapiens) (UniProt Q96RI1); assay: qHTS assay to identify small molecule antagonists of the farnesoid-X-receptor (FXR) signaling pathway (AID 743217; active = well fitted inhibition curve with a large enough effect in the signal ratio in the repeat runs, not every such curve was filed as active; the % refers to the signal ratio)
Summary of the method: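 Cells carrying a UAS-driven beta-lactamase reporter (GeneBLAzer FXR-UAS-bla HEK 293T) were plated and rested 5 h at 37 °C. Compounds in DMSO were added alongside chenodeoxycholic acid agonist at 50 uM final and left 16 h at 37 °C before FRET substrate readout.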

[20] = target: Peroxisome proliferator-activated receptor gamma (Homo sapiens) (UniProt P37231); assay: qHTS assay to identify small molecule antagonists of the peroxisome proliferator-activated receptor gamma (PPARg) signaling pathway (AID 743191; calls by dose curve; also: nearly all actives have a fitted effect of over 30% in size; also: potency is read from the fitted curve at half-maximal effect)
Summary of the method: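 Beta-lactamase reporter under UAS control in HEK293H PPARg-bla cells; compound treatment 17 h at 37C. Read-out: fluorescence intensity after 1 h room-temperature incubation with LiveBLAzer B/G FRET substrate.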

Measured: Potency

Sequence of Bile acid receptor (Homo sapiens) (Q96RI1 whole entry, looked up): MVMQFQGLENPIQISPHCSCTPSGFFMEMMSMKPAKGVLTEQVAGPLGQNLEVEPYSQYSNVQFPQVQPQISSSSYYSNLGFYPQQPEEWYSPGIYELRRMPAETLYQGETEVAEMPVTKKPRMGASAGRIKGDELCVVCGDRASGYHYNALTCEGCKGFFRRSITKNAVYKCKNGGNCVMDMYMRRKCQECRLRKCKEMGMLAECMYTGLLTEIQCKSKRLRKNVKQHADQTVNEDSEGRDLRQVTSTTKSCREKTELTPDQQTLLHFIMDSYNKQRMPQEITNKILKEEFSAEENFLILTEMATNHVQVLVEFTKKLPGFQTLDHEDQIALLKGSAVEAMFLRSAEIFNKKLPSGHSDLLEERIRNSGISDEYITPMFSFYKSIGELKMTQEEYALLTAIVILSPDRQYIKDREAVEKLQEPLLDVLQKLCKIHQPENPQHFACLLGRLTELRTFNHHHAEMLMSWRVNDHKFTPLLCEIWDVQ
Sequence of Peroxisome proliferator-activated receptor gamma (Homo sapiens) (P37231 whole entry, looked up): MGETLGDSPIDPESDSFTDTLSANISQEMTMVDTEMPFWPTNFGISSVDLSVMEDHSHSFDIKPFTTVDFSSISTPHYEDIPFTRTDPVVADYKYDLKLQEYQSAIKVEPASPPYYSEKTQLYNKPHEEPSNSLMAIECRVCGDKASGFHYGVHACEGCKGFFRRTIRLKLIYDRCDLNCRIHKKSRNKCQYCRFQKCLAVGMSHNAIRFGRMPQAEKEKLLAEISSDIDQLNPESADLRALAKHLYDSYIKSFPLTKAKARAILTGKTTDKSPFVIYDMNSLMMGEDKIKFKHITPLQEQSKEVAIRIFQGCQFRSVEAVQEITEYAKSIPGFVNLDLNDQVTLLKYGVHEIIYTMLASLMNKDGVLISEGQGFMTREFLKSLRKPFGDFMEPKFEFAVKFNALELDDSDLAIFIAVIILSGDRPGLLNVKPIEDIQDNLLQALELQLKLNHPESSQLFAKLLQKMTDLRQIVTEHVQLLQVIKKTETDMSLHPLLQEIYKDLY
Sequence of Peroxisome proliferator-activated receptor delta (Homo sapiens) (Q03181 whole entry, looked up): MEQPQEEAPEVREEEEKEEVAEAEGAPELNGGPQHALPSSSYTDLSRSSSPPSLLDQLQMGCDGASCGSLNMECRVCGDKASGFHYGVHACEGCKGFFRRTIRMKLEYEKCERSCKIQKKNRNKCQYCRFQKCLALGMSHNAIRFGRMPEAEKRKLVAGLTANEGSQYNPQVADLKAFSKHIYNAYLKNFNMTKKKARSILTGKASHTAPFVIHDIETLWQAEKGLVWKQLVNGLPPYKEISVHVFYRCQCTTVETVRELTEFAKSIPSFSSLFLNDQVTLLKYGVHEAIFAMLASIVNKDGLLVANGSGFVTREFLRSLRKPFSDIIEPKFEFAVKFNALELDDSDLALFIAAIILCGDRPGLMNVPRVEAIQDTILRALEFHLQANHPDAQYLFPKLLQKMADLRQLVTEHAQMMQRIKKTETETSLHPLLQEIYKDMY
Sequence of Aryl hydrocarbon receptor (Homo sapiens) (P35869 whole entry, looked up): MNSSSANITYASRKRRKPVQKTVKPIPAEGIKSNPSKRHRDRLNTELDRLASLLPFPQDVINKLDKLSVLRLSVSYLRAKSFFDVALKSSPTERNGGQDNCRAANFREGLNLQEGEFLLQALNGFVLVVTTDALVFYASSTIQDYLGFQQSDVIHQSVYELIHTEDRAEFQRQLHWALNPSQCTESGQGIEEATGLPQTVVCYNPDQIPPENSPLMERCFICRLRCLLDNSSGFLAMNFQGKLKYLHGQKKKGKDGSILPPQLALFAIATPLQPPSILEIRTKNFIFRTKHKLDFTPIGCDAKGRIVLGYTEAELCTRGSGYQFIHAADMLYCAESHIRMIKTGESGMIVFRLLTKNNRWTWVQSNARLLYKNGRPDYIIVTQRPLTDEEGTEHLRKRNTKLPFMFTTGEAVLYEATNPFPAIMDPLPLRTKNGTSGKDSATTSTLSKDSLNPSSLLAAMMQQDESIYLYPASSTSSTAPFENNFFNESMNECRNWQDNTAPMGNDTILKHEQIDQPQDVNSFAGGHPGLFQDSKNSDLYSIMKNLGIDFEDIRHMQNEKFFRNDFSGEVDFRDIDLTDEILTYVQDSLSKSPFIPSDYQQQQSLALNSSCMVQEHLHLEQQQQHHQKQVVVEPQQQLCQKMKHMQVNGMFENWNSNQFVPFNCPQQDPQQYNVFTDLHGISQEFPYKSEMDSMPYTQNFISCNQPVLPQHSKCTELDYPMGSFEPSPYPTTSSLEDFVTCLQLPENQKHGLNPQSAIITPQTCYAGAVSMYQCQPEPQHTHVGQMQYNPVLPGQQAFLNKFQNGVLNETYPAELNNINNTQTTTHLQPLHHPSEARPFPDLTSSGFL
Sequence of Vitamin D3 receptor (Homo sapiens) (P11473 whole entry, looked up): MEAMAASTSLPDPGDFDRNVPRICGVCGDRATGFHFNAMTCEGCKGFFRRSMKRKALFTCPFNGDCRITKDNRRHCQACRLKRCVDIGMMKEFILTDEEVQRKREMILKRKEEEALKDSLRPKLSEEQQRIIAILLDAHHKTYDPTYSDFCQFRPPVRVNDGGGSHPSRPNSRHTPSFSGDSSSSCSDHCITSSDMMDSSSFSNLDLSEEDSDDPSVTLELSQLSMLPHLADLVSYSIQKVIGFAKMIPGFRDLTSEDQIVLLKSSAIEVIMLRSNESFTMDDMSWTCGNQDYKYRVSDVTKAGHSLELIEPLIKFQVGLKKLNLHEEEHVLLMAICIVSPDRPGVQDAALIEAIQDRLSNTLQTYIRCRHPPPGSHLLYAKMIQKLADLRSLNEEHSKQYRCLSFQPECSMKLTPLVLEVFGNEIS

Oc1ccc2ccccc2c1
inactive: [1] | [3] | [4] | [5] | [6] | [7] | [9] | [10] | [11] | [12]
active: [2] 49.7 µM and 27.3 µM
inactive and 3.89 µM (active): [8]

ClC1=C(Cl)C(Cl)(Cl)C(Cl)=C1Cl
active: [4] 13.8 µM and 12.2 µM
not listed: [6] | [15] | [16] | [17] | [18] | [19] | [20]
inactive: all other assays above

CC(=O)[C@@]1(O)CC[C@H]2[C@@H]3CCC4=CC(=O)CC[C@]4(C)[C@H]3CC[C@@]21C
inactive: [3] | [15] | [4] | [5] | [6] | [13] | [8] | [9] | [10]

CS(=O)(=O)Nc1ccc([N+](=O)[O-])cc1Oc1ccccc1
not listed: [13] | [14] | [15] | [16] | [17] | [18] | [19] | [20]
inactive: all other assays above

CC1=CC[C@H]2C[C@@H]1C2(C)C
not listed: [2] | [12] | [14] | [18] | [19] | [20]
inactive: all other assays above

COC(=O)c1ccccc1O
not listed: [6] | [16] | [17] | [18] | [19] | [20]
inactive: all other assays above

CC(C)(C)C(=O)C1C(=O)c2ccccc2C1=O
not listed: [1] | [2] | [3] | [15] | [16] | [17] | [19] | [20]
inactive: all other assays above

Oc1ccc2ccccc2c1N=Nc1ccccc1
active: [1] 30.6 µM and 24.3 µM | [2] 3.06 µM
not listed: [3] | [11] | [12] | [13] | [14] | [17] | [20]
inactive: all other assays above

Oc1ccc(OCc2ccccc2)cc1
21.2 µM (active) and inactive: [17]
not listed: [16] | [20]
inactive: all other assays above

Oc1c(Cl)cc(Cl)c(Cl)c1Cl
active: [20] 17 µM
inactive: [1] | [3] | [16] | [4] | [5] | [8] | [14] | [18] | [10] | [11]

Cc1cc(Cc2ccc(N)c(C)c2)ccc1N
not listed: [1] | [2] | [11] | [12] | [13] | [14] | [16] | [20]
inactive: all other assays above

CC(C)(C)C1CCC(O)CC1 (stereo not given)
not listed: [2] | [7] | [17] | [18] | [19]
inactive: all other assays above

NC(=O)NNc1ccccc1
not listed: [13] | [14] | [15] | [16] | [17] | [18] | [19] | [20]
inactive: all other assays above

CCCCCCCCCC(=O)O
active: [20] 30.9 µM
not listed: [2] | [7] | [13] | [15] | [16] | [17] | [18] | [19]
inactive: all other assays above

O=C(O)c1ccc([N+](=O)[O-])cc1
not listed: [16] | [17] | [20]
inactive: all other assays above

C[C@@H]1O[C@@H](OC[C@H]2O[C@@H](Oc3c(-c4ccc(O)c(O)c4)oc4cc(O)cc(O)c4c3=O)[C@H](O)[C@@H](O)[C@@H]2O)[C@H](O)[C@H](O)[C@H]1O
not listed: [7] | [16] | [17] | [18] | [19] | [20]
inactive: all other assays above
